# The list is not random: actives were taken first. Their share in the collection is about 4.3%.
# Peg3 prom inh – Peg3 promoter activity inhibition. HeLa PEG-Prom luciferase reporter, luminescence, overnight. inhibition, % at 20 µM. actives 1.7% (n = 360,000);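 active = inhibition of at least 50% at 20 µM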
# KKLEB tox – reduces viability of KKLEB cystic fibrosis airway cells; KKLEB CF airway cells viability, ATPlite luminescence, overnight; active compounds read low; cells stimulated with P. aeruginosa culture filtrate; activity change (cytotoxicity), % at 5 µM; actives 0.36% (n = 360,000); AID 602141;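 active = corrected activity change at or below -50% at 5 µM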
# CF NFkB inh – blocks PAF-induced NF-kB reporter in cystic fibrosis cells; KKLEB NF-kB-GFP reporter, GFP fluorescence overnight; inhibition, % at 5 µM; actives 0.86% (n = 360,000); AID 588850;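 active = at least 50% inhibition at 5 µM, scaled per plate between neutral and stimulator controls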;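 also: PAF is a Pseudomonas aeruginosa culture filtrate used as stimulus; plate controls were PAF-stimulated DMSO wells for no effect and unstimulated DMSO wells for full effect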
# HIF-2a inh – HIF-2a inhibition; inhibition, % at 18.8 µM; 786-0 RCC cells HIF-2a reporter, luciferase luminescence, overnight; AID 624352; actives 0.72% (n = 360,000);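 active = inhibition of the luminescence signal of 40% or more relative to plate controls, in a single-dose primary screen at 18.75 µM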
# CHOP inhibitor – blocks CHOP induction under ER stress; CHO-K1 CHOP-promoter luciferase, tunicamycin-induced, 15-18 h; inhibition, % at 10 µM; actives 3.8% (n = 220,000); AID 2732;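 active = compounds that reduced the stress-induced luciferase reporter signal by more than about 70% of percent inhibition, limit read from the data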;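 also: 0% = tunicamycin plus vehicle and 100% = wells without tunicamycin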
# MITF TRPM1 inh – MITF TRPM1 promoter inhibition in SK-MEL-5 cells; inhibition, % at 12.5 µM; SK-MEL-5 TRPM1 promoter luciferase, 24 h; actives 0.83% (n = 330,000);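 active = mean inhibition across replicates of 60% or more, whatever share of single replicates reaches that level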
# The depositor's hits bear a star; . = no result shown.
SMILES,Peg3 prom inh,KKLEB tox,CF NFkB inh,HIF-2a inh,CHOP inhibitor,MITF TRPM1 inh
O=C(NCCCn1ccnc1)C1CCCN(S(=O)(=O)c2ccc(F)cc2)C1 (configuration not stated),-15,1,-4,4,.,8
CCN(CC)S(=O)(=O)c1cccc(-c2n[nH]c(=S)n2/N=C/c2ccc(Br)cc2)c1,19,-9,11,7,90*,2
COc1ccc(-n2nc(C(=O)Nc3nc4ccc(OC)cc4s3)c3ccccc3c2=O)c(OC)c1,.,.,.,.,88*,.
NC(=O)CN1CCN(CCN2C(=O)c3cccc4cccc(c34)C2=O)CC1,-15,0,-15,-16,.,-15
CC1=C(C(=O)O)N2C(=O)[C@@H](NC(=O)C(N)C3=CCC=CC3)[C@H]2SC1 (some centres not stated),.,.,.,.,-22,.
CC1=Nc2cccc3cccc(c23)N1,10,-5,-45,-11,-23,2
C[C@@H]1CCCCO[C@H](CN(C)Cc2ccc(C(=O)O)cc2)[C@H](C)CN([C@@H](C)CO)C(=O)c2cc(NC(=O)Nc3ccc(C(F)(F)F)cc3)ccc2O1,7,11,-3,-2,.,.
NS(=O)(=O)c1cccc(C(=O)N2CCCc3ccccc32)c1,1,-8,15,14,.,.
COCCn1c(=NC(=O)c2ccc(S(=O)(=O)N3CCc4ccccc4C3)cc2)sc2cc(OC)ccc21,12,-69*,55*,10,12,11
OC(COc1ccc2ccccc2c1Br)Cn1cnc(-c2ccccc2)c1 (configuration not stated),13,-7,-2,14,76*,3
COc1ccccc1C(=O)Nc1c[nH]c(=O)[nH]c1=O,64*,14,-20,2,.,0
COc1cc2c(c(OC)c1OC)-c1ccc(SC)c(=O)cc1C(NC=O)CC2 (configuration not stated),-14,-32,48,22,.,64*
CCCCCCN1C[C@H](n2cc(-c3ccc(F)cc3)nn2)[C@@H](O)C[C@@H]1c1ccc(Cl)cc1,98*,-7,27,4,.,.
CNC(=O)CN1C(=O)C2C3C=CC(C3)C2C1=O (configuration not stated),-3,-3,12,23,78*,-7
O=C(CSc1ccc(F)cc1)NC(=O)c1ccccc1,12,3,-2,5,.,.
O=C(COc1cccc(Cl)c1Cl)NC1CC1,-36,10,-22,-49,.,-7
Cc1ccc(/C=C/C(=O)N2CCc3ccccc3C2)cc1,-217,0,-3,-285,72*,-22
CCC(C)(C)NC(=O)C(OC(=O)c1cc2sccc2n1C)c1ccc(OC)cc1 (configuration not stated),10,-4,9,18,79*,-4
COc1ccc2sc(-c3ccccc3OC)c(-c3ccc(OCCN4CCOCC4)cc3)c2c1,23,-27,38,12,.,-10
CC(=O)c1ccc(OCc2nnn(CC(=O)O)c2-c2ccccc2)cc1,15,6,-10,13,.,.
OC1(c2cccc(C(F)(F)F)c2)CCN(c2ccc(-c3ccccc3)nn2)CC1,-119,-18,2,-141,85*,-66
COc1ccc(C(C#N)=Cc2ccc(N(C)CCC#N)cc2)cc1,-183,1,-2,-248,.,.
CC(CCc1ccccc1)NC(=O)C1CCN(S(=O)(=O)c2ccc(F)cc2)CC1 (configuration not stated),1,6,4,14,.,-1
COc1ccccc1CNC(=S)Nc1ccc(S(N)(=O)=O)cc1,16,2,-2,8,.,2
O=C(Nc1ccc(F)cc1)NC1(C(=O)NCc2ccco2)CCCCC1,4,-79*,-17,14,-4,-12
SMILES,Peg3 prom inh,KKLEB tox,CF NFkB inh,HIF-2a inh,CHOP inhibitor,MITF TRPM1 inh
Cc1c(C(=O)N2CCN(Cc3ccc4c(c3)OCO4)CC2)sc2ncnc(N3CCN(c4ccccc4F)CC3)c12,58*,-18,-24,-20,.,31
O=C(CCl)Nc1c(C(=O)Nc2ccc3c(c2)OCCO3)oc2ccccc12,98*,-31,20,-52,.,-14
O=C(NC12CC3CC(CC(C3)C1)C2)c1ccc(N2CCNCC2)c([N+](=O)[O-])c1,12,-9,13,12,-25,33
c1ccc(-c2cc(N3CCOCC3)nc(-c3ccccc3)n2)cc1,-4,-14,26,10,89*,-1
CCN1CCc2c(sc(NC(=O)c3ccc(S(=O)(=O)N4CCCC4)cc3)c2C(=O)NC)C1,65*,-3,4,29,.,74*
O=Cc1[nH]c2ccccc2c1N(C(=O)CCl)c1ccc([N+](=O)[O-])cc1,6,4,16,29,29,-3
CCCn1c(SCC(=O)N2CCc3ccccc3C2)nc(O)cc1=O,0,-4,3,10,.,10
Cc1ccc(-c2nc3c(c(=O)[nH]c(=O)n3Cc3ccccc3)n2C)s1,.,.,.,.,3,.
Cc1ccc2ncccc2c1,-3,-9,10,11,.,0
OCCN(Cc1ccccc1)Cc1ccc(C(F)(F)F)cc1,14,-7,-10,15,91*,6
Cc1nn(-c2ccccc2)c(N2CCCC2)c1/C=N/NC(=O)c1cc(-c2cccs2)nc2ccccc12,36,-14,22,21,38,5
COc1cccc(C(=O)Nc2ccc3c(cc2=O)[C@@H](NC(C)=O)CCc2cc(OC)c(OC)c(OC)c2-3)c1,22,-11,38,37,.,62*
CN(C)S(=O)(=O)c1ccc(NC(=O)CN2C(=O)NC(Cc3ccccc3)C2=O)cc1 (configuration not stated),9,18,-27,8,.,4
CCc1ccccc1NC(=O)CNC(=O)CCc1nc2sc3c(c2c(=O)[nH]1)CCCC3,7,-8,12,3,.,2
O=C(CCl)N1c2ccccc2OCC1c1ccccc1 (configuration not stated),47,-3,-8,2,106*,8
CC(=O)O[C@]1(C(C)=O)CCC2C3C=C(C)C4=CC(=O)CC[C@]4(C)C3CC[C@@]21C (some centres not stated),-4,5,52*,30,.,6
O=C1/C(=C/c2cccs2)N=C(c2cccs2)N1Nc1ccccc1,-21,-2,-17,-44,94*,-13
Cn1c(SCC(=O)N/N=C/c2cc([N+](=O)[O-])ccc2O)nnc1-c1ccccc1,19,8,4,3,60,5
CCOC1=CC2=C(C(=O)C(Cl)=CC2=O)[C@@H]2CN(S(=O)(=O)c3ccc(C)cc3)[C@@H](c3ccccc3)[C@H]12,49,-16,-16,57*,.,.
CCc1ccc(C(=O)COC(=O)CNC(=O)C2CCCCC2)cc1,-67,-6,14,-42,.,-51
Cc1ccc(-c2nc3ccc(Cl)cn3c2Cc2cccc(Cl)c2)cc1,-177,-21,29,-229,.,.
